Data on 12 molecules can be found in PubChem BioAssay (NCI).

Among the test systems are NCI-H23 lung; NCI-H226 lung; NCI-H322M lung; HOP-62 NSCLC; NCI-H460 lung; HOP-92 NSCLC; NCI-H522 lung; A549/ATCC NSCLC; 786-0 renal; COLO 205 colon.
What all share (assay): NCI-60 one-dose screen, 48 h (100 = growth as untreated, 0 = no growth, -100 = all killed)
Conditions in all cases: 10 µM unless noted

Compounds without any hit were thinned out: in the full panel of roughly 83,000, 20% have a hit.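 Values shown are percent growth following 48 h exposure of cells in 96-well plates to a single concentration of compound; below 10 was considered active.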 Values without a mark were called inactive. Active and inactive are the calls of the source.

In the case of `O=C(CCl)N(C1CCCCC1)C1CCCCC1`, the growth is 87.9% in the test on NCI-H23 lung; 105% in the test on NCI-H226 lung; 98.8% in the test with NCI-H322M lung; 119% in the test on HOP-62 NSCLC; 107% with NCI-H460 lung; 92.8% in the test on HOP-92 NSCLC. Moreover, the growth with NCI-H522 lung is -36.8% (active); in the test on A549/ATCC NSCLC, 115%; in the test on 786-0 renal it was 99.3%; with COLO 205 colon, 109%.

As for `Cc1ccc(-c2cc3nc(-c4ccccc4)nc(C(Cl)Cl)n3n2)cc1`, the growth in the test with NCI-H23 lung is 30.3%; with NCI-H226 lung, 70.9%; in the test with NCI-H322M lung, -85.9% (active); in the test on HOP-62 NSCLC it was -60.1% (active); with NCI-H460 lung, -48% (active); in the test on HOP-92 NSCLC it was -81.5% (active). Further, the growth was 95.4% in the test on NCI-H522 lung, -58.1% (active) with A549/ATCC NSCLC, -79.3% (active) with 786-0 renal and -66.1% (active) with COLO 205 colon.

In the case of `C=C[C@@H]1C[C@@H]2Cc3cc(Cl)ccc3N1O2`, the growth in the test on NCI-H23 lung was 101%; in the test on NCI-H226 lung, 88.9%; with NCI-H322M lung, 130%; with HOP-62 NSCLC, 94.8%; in the test on NCI-H460 lung, 97.5%; in the test with HOP-92 NSCLC, 67%. For the same molecule, the growth in the test on NCI-H522 lung was 92.7%; in the test on A549/ATCC NSCLC, 100%; with 786-0 renal, 102%; in the test on COLO 205 colon it was 94.3%.

Turning to `COc1cccc(CC(C)=C(c2ccc(OCCN3CCCCC3)cc2)c2ccc(OCCN3CCCCC3)cc2)c1`, the growth in the test with NCI-H23 lung is 58%; in the test with NCI-H226 lung, 79.8%; in the test with NCI-H322M lung it was 0.584% (active); in the test on HOP-62 NSCLC, 31.1%; in the test with NCI-H460 lung, -73.3% (active); in the test on HOP-92 NSCLC, -4.48% (active). The growth in the test on NCI-H522 lung was -75% (active); in the test with A549/ATCC NSCLC, 2.38% (active); with 786-0 renal it was -83.7% (active); in the test on COLO 205 colon it was -81.2% (active).

With `Cn1cc(-c2cnc3ccc(NC(=O)Nc4ccc(F)c(Br)c4)cc3n2)cn1`, the growth is 32% with NCI-H23 lung; 16.7% with NCI-H226 lung; 46.3% in the test with NCI-H322M lung; 0.864% (active) in the test on HOP-62 NSCLC; 32.4% in the test on NCI-H460 lung; -15.5% (active) with HOP-92 NSCLC. Also, the growth in the test on NCI-H522 lung was 8.07% (active); with A549/ATCC NSCLC it was 22.5%; with 786-0 renal, 38.7%; in the test on COLO 205 colon, 1.03% (active).

As for `N#C/C(=C1C=C/C(=N/O)C(Cl)=C/1)c1ccc(Cl)cc1`, the growth in the test with NCI-H23 lung is 104%; in the test on NCI-H226 lung, 71.5%; in the test with NCI-H322M lung, 118%; in the test on HOP-62 NSCLC it was 45.7%; in the test with NCI-H460 lung, 78.3%; in the test with HOP-92 NSCLC it was 70.5%. For the same molecule, the growth is 67.7% in the test on NCI-H522 lung, 88.8% with A549/ATCC NSCLC, 63.5% in the test with 786-0 renal and 99.8% in the test with COLO 205 colon.

Turning to `Cc1c(C(=O)/C=C/c2csc3ccccc23)[n+](=O)c2ccccc2n1[O-]`, the growth is 44.4% with NCI-H23 lung; 78.1% with NCI-H226 lung; 81.8% in the test on NCI-H322M lung; 98.7% in the test with HOP-62 NSCLC; 66.6% in the test with NCI-H460 lung; 43.9% in the test with HOP-92 NSCLC. Also, the growth is 6.66% (active) in the test on NCI-H522 lung, 61.7% in the test on A549/ATCC NSCLC, 88.3% with 786-0 renal and 73.4% with COLO 205 colon.

Turning to `Cn1c2ccc(Br)cc2c2c3c(c4c5ccccc5[nH]c4c21)C(=O)N(O)C3=O`, the growth with NCI-H23 lung is -42.6% (active); in the test with NCI-H226 lung, 24.1%; in the test on NCI-H322M lung it was -68% (active); in the test on HOP-62 NSCLC, -67.8% (active); in the test with NCI-H460 lung, -14.8% (active); in the test with HOP-92 NSCLC it was -77.3% (active). The growth in the test with NCI-H522 lung was -67% (active); in the test on A549/ATCC NSCLC, -13.8% (active); in the test with 786-0 renal, -93.8% (active); with COLO 205 colon, -84.4% (active).

Regarding `O=C1c2ccccc2-c2ccccc2C1(Cl)Cl`, the growth in the test on NCI-H23 lung was -20.8% (active); with NCI-H226 lung, 88.4%; in the test with NCI-H322M lung, 86.7%; in the test on HOP-62 NSCLC it was -98% (active); with NCI-H460 lung it was 4.08% (active); in the test with HOP-92 NSCLC it was -78.4% (active). In addition, the growth in the test with NCI-H522 lung was -88.6% (active); in the test with A549/ATCC NSCLC, -21.2% (active); in the test with 786-0 renal, 103%; in the test with COLO 205 colon, 92.3%.

`C=CCSc1n[nH]c(-c2cccs2)n1`: the growth in the test with NCI-H23 lung is 104%; with NCI-H226 lung, 99.4%; in the test on NCI-H322M lung, 110%; in the test on HOP-62 NSCLC it was 94.3%; with NCI-H460 lung, 107%; with HOP-92 NSCLC, 94.7%. The growth with NCI-H522 lung was 92%; in the test on A549/ATCC NSCLC, 98.8%; in the test with 786-0 renal it was 95.9%; in the test on COLO 205 colon, 137%.

Turning to `Nc1cccc(Cl)c1N`, the growth with NCI-H23 lung was 85.2%; with NCI-H226 lung, 101%; with NCI-H322M lung, 99.5%; in the test with HOP-62 NSCLC, 108%; in the test with NCI-H460 lung it was 101%; with HOP-92 NSCLC, 106%. Besides, the growth in the test with NCI-H522 lung is 71.1%; in the test with A549/ATCC NSCLC, 109%; in the test with 786-0 renal, 110%; in the test on COLO 205 colon, 104%.

For `COc1cc(C2NN=C3c4ccccc4CCC32)cc(OC)c1OC` (stereo not given), the growth in the test on NCI-H23 lung was 73.4%; in the test on NCI-H226 lung it was 62.6%; in the test with NCI-H322M lung, 88%; with HOP-62 NSCLC, 82.3%; in the test with NCI-H460 lung it was 91.3%; with HOP-92 NSCLC it was 62.4%. Moreover, the growth in the test with NCI-H522 lung is 81.2%; in the test on A549/ATCC NSCLC, 42%; with 786-0 renal, 93.9%; in the test on COLO 205 colon, 89.3%.
